About 83,000 compounds went through this panel and 20% of them were active in at least one assay; those are over-represented in the sample as a whole.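 96-well plates, one dose, 48 hours. Percent growth reported; active if below 10.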 A number with no mark means an inactive call. The source made the active and inactive calls.
Assays:
Test in all cases: NCI-60 one-dose screen, 48 h (100 = growth as untreated, 0 = no growth, -100 = all killed)
Settings in all cases: 10 µM unless noted
HCT-15 colon = test system: HCT-15 colon
HT29 colon = test system: HT29 colon
SNB-75 CNS = test system: SNB-75 CNS
SNB-19 CNS = test system: SNB-19 CNS
U251 CNS = test system: U251 CNS
PC-3 prostate = test system: PC-3 prostate
SK-MEL-5 melanoma = test system: SK-MEL-5 melanoma
UACC-62 melanoma = test system: UACC-62 melanoma
LOX IMVI melanoma = test system: LOX IMVI melanoma
SK-MEL-28 melanoma = test system: SK-MEL-28 melanoma

| SMILES | growth (HCT-15 colon) | growth (HT29 colon) | growth (SNB-75 CNS) | growth (SNB-19 CNS) | growth (U251 CNS) | growth (PC-3 prostate) | growth (SK-MEL-5 melanoma) | growth (UACC-62 melanoma) | growth (LOX IMVI melanoma) | growth (SK-MEL-28 melanoma) |
| --- | --- | --- | --- | --- | --- | --- | --- | --- | --- | --- |
| O=C1NC(=O)C(c2ccccc2)(c2ccccc2)N1Cc1cn(-c2c3ccccc3nc3ccccc23)nn1 | 59.9% | 85.3% | 85.1% | 89.4% | 91.2% | 78% | 82.2% | 72.4% | 78.2% | 103% |
| CC1=NN(c2ccc(S(=O)(=O)O)cc2)C(=O)C1N=Nc1ccc(-c2ccc(N=Nc3ccc(OS(=O)(=O)c4ccc(C)cc4)cc3)c(S(=O)(=O)O)c2)cc1 (stereo not given) | 82.8% | 93.3% | 78.8% | 104% | 96.2% | 86.3% | 104% | 92% | 69.4% | 103% |
| COc1cc(CCC[P+](c2ccccc2)(c2ccccc2)c2ccccc2)c(OC)c2c1OCO2 | 93.1% | 47.2% | 3.69% (active) | 15.2% | 11.5% | 14.4% | -48.9% (active) | 0.576% (active) | 29.6% | 32.1% |
| COc1cc(/C=N/NC(=O)c2ccc(C)nc2)cc(OC)c1OC | 97.2% | 103% | 79.4% | 108% | 102% | 98.1% | 96.3% | 86.7% | 94.8% | 117% |
| O=c1[nH]c2c(ccc3cnccc32)c2c1CCC2 | 1.99% (active) | 7.54% (active) | -33.4% (active) | 3.98% (active) | 5.85% (active) | 0.402% (active) | -48.5% (active) | -81.3% (active) | 0.937% (active) | -52.7% (active) |
| COc1ccc(/C=C(\C#N)n2nnc3c(F)cccc32)cc1 | 13.8% | 13.4% | -58.8% (active) | 30.7% | 23.7% | 29.8% | 32.3% | 29.5% | 19.8% | 36.4% |
| CCc1cccc2c3c(sc12)C(c1ccc(Cl)cc1)C(C#N)=C(N)O3 (stereo not given) | 13.8% | 6.86% (active) | -10.2% (active) | 27.1% | 24.7% | 7.23% (active) | 29% | 22.1% | 26.6% | 63.4% |
| COc1ccc(/C=C2\Oc3cc(OCCN4CCC(Cc5ccccc5)CC4)ccc3C2=O)cc1OC | 33.5% | 21.7% | 80.8% | 92.6% | 70.9% | 78.1% | 42.7% | 74.4% | 7.25% (active) | 81.5% |
| COc1cc2cc(Oc3ccc(NC(=O)Nc4cccc(C(F)(F)F)c4)cc3)c(C)nc2cc1OCCN1CCOCC1 | 27.2% | 35.3% | 77.8% | 30.7% | 28% | 15.7% | 6.62% (active) | 50.8% | 38.2% | 68.8% |
| COc1nc2ccccc2cc1-c1nc2c(cnn2-c2ccccc2)c(=O)[nH]1 | 24.8% | 9.45% (active) | 28.2% | 42.1% | 37.8% | 41.2% | 41.7% | 36.3% | 35% | 56.7% |
| CNc1nc2c(s1)C(c1cccc(F)c1)CC(=O)N2 (stereo not given) | 104% | 104% | 76.8% | 92.8% | 94.6% | 98.5% | 101% | 92.3% | 98.4% | 103% |
| O=C(CS(=O)c1oc(-c2cccs2)nc1S(=O)(=O)c1ccc(Br)cc1)c1ccccc1 (stereo not given) | 101% | 102% | 79.9% | 86.9% | 88.2% | 85.5% | 97.7% | 88.4% | 104% | 105% |
| COc1ccc(CN2c3ccccc3Sc3ccccc32)c(F)c1 | 35.4% | 3.61% (active) | -5.99% (active) | 40.9% | 30% | 30.3% | 25.8% | 33.1% | 52.7% | 53% |
| Cc1nc(/N=C(\N)NC(=O)Nc2ccccc2Cl)sc1C | 30.1% | 18% | -29.2% (active) | 44.2% | 29.2% | 33.1% | 32.6% | 45.7% | 43.3% | 63.2% |
| COc1cc(C2CC(c3cccc(Br)c3)=NN2C(C)=O)cc(OC)c1OC (stereo not given) | 13.4% | 13.8% | 12% | 40.8% | 12.2% | 37.1% | 23% | 14.8% | 50.1% | 70.2% |
| O=C1COCCN1c1ccc(NCc2cn(C(=O)c3ccc(Cl)cc3)c3ccccc23)cc1 | 54.9% | 44.5% | 59.6% | 91.7% | 50.9% | 71.4% | 25.1% | -41.1% (active) | 77.1% | 97% |
| COc1cc(Nc2cn[nH]c2-c2ccc(Cl)cc2)cc(OC)c1OC | 35.9% | 15% | -9.76% (active) | 56% | 35.3% | 56.4% | 39.1% | 23.2% | 41.6% | 46.2% |
| c1ccc(Nc2cc(-c3cccnc3)[nH]n2)cc1 | 101% | 100% | 52.8% | 77.9% | 84% | 102% | 101% | 102% | 103% | 105% |
| O=C(CCCCCCSc1nc(-c2ccccc2)cc(-c2ccccc2)n1)NO | 32.6% | 8.32% (active) | 21.2% | 47.3% | 35% | 49.7% | 9.17% (active) | 12.8% | 3.67% (active) | 39.9% |
| CC1=C(SCCC(=O)OC(C[Se]C2=C(C)C(=O)c3ccccc3C2=O)C(=O)NC(C)(C)C)C(=O)c2ccccc2C1=O (stereo not given) | 1.48% (active) | -5.09% (active) | -95.9% (active) | -92.6% (active) | -69% (active) | -64% (active) | -99.4% (active) | -91.2% (active) | -52.2% (active) | -96% (active) |
| c1ccc(-c2nc3nonc3nc2-c2ccccc2)cc1 | 68.3% | 82.7% | 65.4% | 77.8% | 58.3% | 46.5% | 63.8% | 58.7% | 56% | 90.3% |
| O=C(CCN1C(=O)/C(=C/c2ccc(O)cc2)SC1=S)Nc1ccc(Cl)cc1 | 91.2% | 108% | 90.4% | 89.7% | 96.5% | 88.1% | 99.2% | 83.3% | 97.8% | 99.2% |
| c1ccc(CO[C@H]2CO[C@H]3[C@@H]2OC[C@@H]3Oc2ccc(Nc3ncnc4ccsc34)cc2)cc1 | 78.7% | 81.9% | 87.5% | 82.7% | 81.9% | 80.3% | 9.33% (active) | 59.9% | 78.8% | 88.9% |
| Cn1cc(-c2cc3ncnc(Nc4ccc(CC(=O)Nc5cc(C(C)(C)C)nn5C)cc4)c3s2)cn1 | 54.8% | 50% | 56.3% | 95.7% | 61.2% | 43.9% | 49% | 33.5% | 33.6% | 77.2% |
| c1ccc(OCc2nnc(-c3ccc(Oc4ccccc4)cc3)o2)cc1 | 103% | 103% | 98.5% | 103% | 95.4% | 78.9% | 100% | 90.9% | 102% | 116% |
| Cc1cc(O)c(C2=NN(c3ccc(S(N)(=O)=O)cc3)C(/C=C/c3ccccc3)C2)cc1Cl (stereo not given) | 85.7% | 33.5% | 51.3% | 66.4% | 22.5% | 32.6% | 19.1% | -10.9% (active) | 18.5% | 23.9% |
| CC(=O)OC[C@H]1OC(Sc2sc(C(=O)c3ccc(Cl)cc3)c(N)c2-c2nc3ccccc3s2)[C@H](OC(C)=O)[C@@H](OC(C)=O)[C@@H]1OC(C)=O (stereo not given in full) | 82.3% | 81% | 50.1% | 92.8% | 88.6% | 83.4% | 85.2% | 97.9% | 68.8% | 94.2% |

Source: PubChem BioAssay (NCI)
